Laboratory results as given in PubChem BioAssay (NCI).
About 83,000 compounds went through this panel and 20% of them were active in at least one assay; those are over-represented in the sample as a whole.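 Percent growth is the endpoint: 0 to 100 indicates growth inhibition (40 means 60% inhibition), 0 means no net growth, and negative values indicate cell death.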 Activity calls are given as the source filed them. How the source made its calls: active means growth percent below 10; inactive means the rest.

Assays:
Experiment in all cases: NCI-60 one-dose screen, 48 h (100 = growth as untreated, 0 = no growth, -100 = all killed)
Conditions in all cases: 10 µM unless noted
DU-145 prostate = test system: DU-145 prostate
K-562 leukemia = test system: K-562 leukemia
MALME-3M melanoma = test system: MALME-3M melanoma
MDA-MB-231 breast = test system: MDA-MB-231 breast
RXF 393 renal = test system: RXF 393 renal
SF-268 CNS = test system: SF-268 CNS
SF-295 CNS = test system: SF-295 CNS
SF-539 CNS = test system: SF-539 CNS
UACC-257 melanoma = test system: UACC-257 melanoma
M14 melanoma = test system: M14 melanoma
HCT-15 colon = test system: HCT-15 colon
HT29 colon = test system: HT29 colon
SNB-75 CNS = test system: SNB-75 CNS
SNB-19 CNS = test system: SNB-19 CNS
U251 CNS = test system: U251 CNS
PC-3 prostate = test system: PC-3 prostate
SK-MEL-5 melanoma = test system: SK-MEL-5 melanoma
UACC-62 melanoma = test system: UACC-62 melanoma
LOX IMVI melanoma = test system: LOX IMVI melanoma
SK-MEL-28 melanoma = test system: SK-MEL-28 melanoma

Measured: growth

O=C(Nc1ccccc1)c1cc(-n2cnc([N+](=O)[O-])c2)cc(-n2cnc([N+](=O)[O-])c2)n1
inactive: DU-145 prostate 110% | K-562 leukemia 86.5% | MALME-3M melanoma 94.4% | MDA-MB-231 breast 88.6% | SF-268 CNS 119% | SF-295 CNS 130% | SF-539 CNS 102% | UACC-257 melanoma 89.3% | M14 melanoma 94.6% | HCT-15 colon 114% | HT29 colon 107% | SNB-75 CNS 98.9% | SNB-19 CNS 106% | U251 CNS 101% | PC-3 prostate 88.8% | SK-MEL-5 melanoma 95.6% | UACC-62 melanoma 103% | LOX IMVI melanoma 94.2% | SK-MEL-28 melanoma 122%
active: RXF 393 renal -14.6%

[N-]=[N+]=NCc1cccc(/C(O)=C/C(=O)C(=O)O)c1
inactive: DU-145 prostate 92.1% | K-562 leukemia 110% | MALME-3M melanoma 91.5% | MDA-MB-231 breast 88.4% | RXF 393 renal 24.6% | SF-268 CNS 91.5% | SF-295 CNS 143% | SF-539 CNS 100% | UACC-257 melanoma 100% | M14 melanoma 118% | HCT-15 colon 113% | HT29 colon 83.9% | SNB-75 CNS 73.6% | SNB-19 CNS 101% | U251 CNS 103% | PC-3 prostate 97.3% | SK-MEL-5 melanoma 106% | UACC-62 melanoma 92.4% | LOX IMVI melanoma 92.6% | SK-MEL-28 melanoma 82.1%

COc1cc(/C=C2\SC(N3CCCCC3)=NC2=O)ccc1OCCCCCCOc1ccc(/C=C2\SC(N3CCCCC3)=NC2=O)cc1OC
inactive: MDA-MB-231 breast 20.9% | M14 melanoma 13.1% | HCT-15 colon 25.5% | SNB-75 CNS 18.8% | SNB-19 CNS 44% | PC-3 prostate 34% | SK-MEL-5 melanoma 10.3% | UACC-62 melanoma 17.6% | SK-MEL-28 melanoma 12.7%
active: DU-145 prostate -7% | K-562 leukemia 3.85% | MALME-3M melanoma 5.59% | RXF 393 renal -44.3% | SF-268 CNS -1.61% | SF-295 CNS 4.37% | SF-539 CNS -1.19% | UACC-257 melanoma -0.986% | HT29 colon -13.8% | U251 CNS -3.37% | LOX IMVI melanoma -44.7%

CCSc1nc(Nc2ccc(S(=O)(=O)Nc3ccon3)cc2)c(C#N)c(-c2cccc(Br)c2)n1
inactive: DU-145 prostate 112% | K-562 leukemia 77.9% | MALME-3M melanoma 105% | MDA-MB-231 breast 97% | RXF 393 renal 94.7% | SF-268 CNS 99.3% | SF-295 CNS 82% | SF-539 CNS 82.2% | UACC-257 melanoma 115% | M14 melanoma 104% | HCT-15 colon 87.3% | HT29 colon 91.8% | SNB-75 CNS 93.3% | SNB-19 CNS 100% | U251 CNS 81.1% | PC-3 prostate 79.6% | SK-MEL-5 melanoma 85.4% | UACC-62 melanoma 91.5% | LOX IMVI melanoma 94.1% | SK-MEL-28 melanoma 103%

O=C1C(=O)/C(=C/c2ccccc2)CCCCCC/C1=C/c1ccccc1
active: K-562 leukemia 4.05% | RXF 393 renal -11.6% | HT29 colon -25.6% | LOX IMVI melanoma -73.5%
inactive: DU-145 prostate 64.6% | MALME-3M melanoma 90.9% | MDA-MB-231 breast 96.2% | SF-268 CNS 60.6% | SF-295 CNS 76.5% | SF-539 CNS 103% | UACC-257 melanoma 75.3% | M14 melanoma 50% | HCT-15 colon 32.2% | SNB-75 CNS 68% | SNB-19 CNS 67.9% | U251 CNS 11% | PC-3 prostate 55.4% | SK-MEL-5 melanoma 88.2% | UACC-62 melanoma 79.6% | SK-MEL-28 melanoma 94.9%

Nc1ccn(C2O[C@H](CO)[C@@H](O)[C@@H]2O)c(=O)n1 (stereo not given in full)
active: M14 melanoma -15.7%
inactive: DU-145 prostate 29.6% | K-562 leukemia 62.4% | MALME-3M melanoma 57.2% | MDA-MB-231 breast 68.8% | RXF 393 renal 83.4% | SF-268 CNS 34% | SF-295 CNS 50.8% | SF-539 CNS 72.4% | UACC-257 melanoma 54.5% | HCT-15 colon 59.5% | HT29 colon 42.7% | SNB-75 CNS 78.6% | SNB-19 CNS 47.9% | U251 CNS 40% | PC-3 prostate 63.9% | SK-MEL-5 melanoma 45.1% | UACC-62 melanoma 22.1% | LOX IMVI melanoma 19.1% | SK-MEL-28 melanoma 68.5%

CCOC(=O)C(Br)=P(c1ccccc1)(c1ccccc1)c1ccccc1
inactive: DU-145 prostate 124% | K-562 leukemia 105% | MALME-3M melanoma 94.3% | MDA-MB-231 breast 92.6% | RXF 393 renal 79.9% | SF-268 CNS 120% | SF-295 CNS 110% | SF-539 CNS 101% | UACC-257 melanoma 98.9% | M14 melanoma 111% | HCT-15 colon 102% | HT29 colon 106% | SNB-75 CNS 118% | SNB-19 CNS 114% | U251 CNS 87.7% | PC-3 prostate 99.9% | SK-MEL-5 melanoma 87.6% | UACC-62 melanoma 92.8% | LOX IMVI melanoma 101% | SK-MEL-28 melanoma 107%

O=C(/C=C/c1cccc(Nc2ccnc3cc(Cl)ccc23)c1)c1ccc(Cl)cc1
inactive: DU-145 prostate 59.6% | K-562 leukemia 14.6% | MALME-3M melanoma 62.5% | MDA-MB-231 breast 60.4% | RXF 393 renal 71.9% | SF-268 CNS 69.2% | SF-295 CNS 40.2% | SF-539 CNS 62.5% | UACC-257 melanoma 61.3% | M14 melanoma 54.3% | HCT-15 colon 54.8% | HT29 colon 21.8% | SNB-75 CNS 67.6% | SNB-19 CNS 63.2% | U251 CNS 49.9% | PC-3 prostate 62.9% | SK-MEL-5 melanoma 39.6% | UACC-62 melanoma 50.2% | LOX IMVI melanoma 11.2% | SK-MEL-28 melanoma 71%

COc1cc(C2=NN(C=O)C(c3cccc(Nc4ccnc5cc(Cl)ccc45)c3)C2)cc(OC)c1OC (stereo not given)
inactive: DU-145 prostate 80.2% | K-562 leukemia 46.5% | MALME-3M melanoma 89.3% | MDA-MB-231 breast 76.5% | RXF 393 renal 72.2% | SF-268 CNS 74.2% | SF-295 CNS 66.8% | SF-539 CNS 91.7% | UACC-257 melanoma 73.2% | M14 melanoma 64.1% | HCT-15 colon 52.4% | HT29 colon 22% | SNB-75 CNS 74.3% | SNB-19 CNS 76.2% | U251 CNS 66.8% | PC-3 prostate 42.7% | SK-MEL-5 melanoma 68.1% | UACC-62 melanoma 96.4% | LOX IMVI melanoma 54.5% | SK-MEL-28 melanoma 90.6%

C[C@H]1c2cccc(O)c2C(O)=C2C(=O)[C@]3(O)C(O)=C(C(N)=O)C(=O)[C@@H](N(C)C)[C@@H]3[C@@H](O)[C@@H]21
inactive: DU-145 prostate 47.7% | K-562 leukemia 37.9% | MALME-3M melanoma 27.8% | MDA-MB-231 breast 74.6% | RXF 393 renal 58.3% | SF-268 CNS 28.2% | SF-295 CNS 19.2% | SF-539 CNS 25.6% | UACC-257 melanoma 57.7% | M14 melanoma 32.1% | HCT-15 colon 31.2% | HT29 colon 39.6% | SNB-75 CNS 47.3% | SNB-19 CNS 69.9% | U251 CNS 33.1% | PC-3 prostate 42.3% | UACC-62 melanoma 34.1% | LOX IMVI melanoma 31.5% | SK-MEL-28 melanoma 65.4%
active: SK-MEL-5 melanoma 9.29%

CCSc1nc(-c2cccs2)n2nc(-c3ccco3)cc2n1
inactive: DU-145 prostate 113% | K-562 leukemia 100% | MALME-3M melanoma 107% | MDA-MB-231 breast 91.6% | RXF 393 renal 107% | SF-268 CNS 102% | SF-295 CNS 99.4% | SF-539 CNS 100% | UACC-257 melanoma 103% | M14 melanoma 109% | HCT-15 colon 78% | HT29 colon 88.8% | SNB-75 CNS 84.2% | SNB-19 CNS 109% | U251 CNS 91.4% | PC-3 prostate 99% | SK-MEL-5 melanoma 86.5% | UACC-62 melanoma 85.2% | LOX IMVI melanoma 92% | SK-MEL-28 melanoma 113%

C[C@H]1O[C@@H](O[C@H]2[C@@H](O)C[C@H](O[C@H]3[C@@H](O)C[C@H](O[C@H]4CC[C@]5(C)C6CC[C@]7(C)[C@@H](C8=CC(=O)OC8)CC[C@]7(O)C6CC[C@@H]5C4)O[C@@H]3C)O[C@@H]2C)C[C@H](O)[C@@H]1O (stereo not given in full)
active: DU-145 prostate -100% | K-562 leukemia -45% | MALME-3M melanoma -63.9% | MDA-MB-231 breast -48.6% | RXF 393 renal -27.1% | SF-268 CNS -100% | SF-295 CNS -98.2% | SF-539 CNS -94.6% | UACC-257 melanoma -100% | M14 melanoma -81.1% | HCT-15 colon -85.6% | HT29 colon -89.8% | SNB-75 CNS -80.8% | SNB-19 CNS -100% | U251 CNS -100% | PC-3 prostate -24.1% | SK-MEL-5 melanoma -100% | UACC-62 melanoma -82.4% | LOX IMVI melanoma -100% | SK-MEL-28 melanoma -51.5%

CCCCc1ccc(C(N)=O)nc1
active: SK-MEL-28 melanoma -97.1%
inactive: DU-145 prostate 102% | K-562 leukemia 109% | MALME-3M melanoma 108% | MDA-MB-231 breast 102% | RXF 393 renal 103% | SF-268 CNS 101% | SF-295 CNS 109% | SF-539 CNS 105% | UACC-257 melanoma 97.8% | M14 melanoma 100% | HCT-15 colon 94.1% | HT29 colon 109% | SNB-75 CNS 79.2% | SNB-19 CNS 102% | U251 CNS 100% | PC-3 prostate 98.7% | SK-MEL-5 melanoma 101% | UACC-62 melanoma 93.1% | LOX IMVI melanoma 89%

O=C(Nc1ccc2c(c1)C(=O)c1ccccc1-2)c1ccccc1
inactive: DU-145 prostate 81.9% | K-562 leukemia 81.2% | MALME-3M melanoma 90.2% | MDA-MB-231 breast 81.9% | RXF 393 renal 99.2% | SF-268 CNS 65.2% | SF-295 CNS 103% | SF-539 CNS 52.6% | UACC-257 melanoma 111% | M14 melanoma 88% | HCT-15 colon 67.2% | HT29 colon 35.8% | SNB-75 CNS 86.6% | SNB-19 CNS 73% | PC-3 prostate 92.9% | SK-MEL-5 melanoma 97.9% | UACC-62 melanoma 90.2% | LOX IMVI melanoma 73.2% | SK-MEL-28 melanoma 105%
active: U251 CNS -13.9%
